The supplement of paper PMC9262897, “Low-cost anti-mycobacterial drug discovery using engineered E. coli” (Nature Communications, 2022)
Structures can show the parent of a compound that is named as a salt. ± gives the standard deviation of the averaged measurements.

Test system: E. coli TESEC Mtb Alr
Experiment: growth (OD600 after 10 h); higher = more growth (less inhibition)
Conditions: compound 0.1 mM
Protocol: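 TESEC Mtb Alr E. coli, or the Alr+ wild-type control, in 384-well plates with Prestwick library compounds at 0.1 mM and 1% DMSO, across arabinose induction levels of 1E3 to 1E7 nM. Growth is read as OD600 after 10 h at 37 °C in triplicate biological replicates.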

[1] = arabinose 1000 nM, raw OD600 reference: median of DMSO wells 0.294, cell-free background 0.041
[2] = arabinose 10000 nM, raw OD600 reference: median of DMSO wells 0.264, cell-free background 0.041
[3] = arabinose 100000 nM, raw OD600 reference: median of DMSO wells 0.201, cell-free background 0.041
[4] = arabinose 1000000 nM, raw OD600 reference: median of DMSO wells 0.193, cell-free background 0.041
[5] = arabinose 10000000 nM, raw OD600 reference: median of DMSO wells 0.146, cell-free background 0.041

Structure (SMILES)	growth [1]	growth [2]	growth [3]	growth [4]	growth [5]
CN(C)[C@@H]1C(=O)C(C(N)=O)=C(O)[C@@]2(O)C(=O)C3=C(O)c4c(O)cccc4[C@@](C)(O)[C@H]3C[C@@H]12 [Tetracycline hydrochloride]	0.0426 ± 0.0035	0.04053 ± 0.00032	0.0418 ± 0.0011	0.04083 ± 0.00025	0.0422 ± 0.00068
CC[C@@H](C(N)=O)N1CCCC1=O [Levetiracetam]	0.304 ± 0.018	0.264 ± 0.0095	0.205 ± 0.0055	0.183 ± 0.0062	0.168 ± 0.0049
CC(C)N(CCC(C(N)=O)(c1ccccc1)c1ccccn1)C(C)C (stereo not given) [Disopyramide]	0.285 ± 0.018	0.25 ± 0.0026	0.195 ± 0.0071	0.171 ± 0.0034	0.14 ± 0.0064
C[C@@]12N[C@@H](Cc3ccccc31)c1ccccc12 [(-)-MK 801 hydrogen maleate]	0.29 ± 0.013	0.247 ± 0.0096	0.138 ± 0.0052	0.113 ± 0.0073	0.132 ± 0.0029
C[C@]12CC[C@H](O)C[C@H]1CC[C@@H]1[C@@H]2CC[C@]2(C)[C@@H](C3=CC(=O)OC3)CC[C@]12O [Digitoxigenin]	0.197 ± 0.0049	0.251 ± 0.0094	0.117 ± 0.0044	0.0923 ± 0.0033	0.126 ± 0.0021
CC(NC(C)(C)C)C(=O)c1cccc(Cl)c1 (stereo not given) [Bupropion hydrochloride]	0.283 ± 0.018	0.257 ± 0.0069	0.229 ± 0.023	0.171 ± 0.0039	0.136 ± 0.0076
C[C@@H]1CC[C@H]2[C@@H](C)C(=O)O[C@@H]3O[C@@]4(C)CC[C@@H]1[C@]32OO4 [Artemisinin]	0.121 ± 0.0046	0.194 ± 0.0057	0.142 ± 0.013	0.109 ± 0.0053	0.135 ± 0.0031
CC(C)(C)NCC(O)c1ccccc1Cl (stereo not given) [Tulobuterol]	0.272 ± 0.0075	0.273 ± 0.0098	0.174 ± 0.013	0.203 ± 0.0095	0.1357 ± 0.00093
